# Bioassay records deposited in PubChem by several laboratories.
# Mdm2 MdmX PPI – inhibitors of human Mdm2-MdmX association, primary screen, cell-based, luminescence, split luciferase, SaOS-2, uHTS. Protein Mdm4 (Homo sapiens) + E3 ubiquitin-protein ligase Mdm2 (Homo sapiens), …. SaOS-2 split-luciferase Mdm2/MdmX complementation. inhibition, % at 8 µM. hit rate 3% among 330,000. AID 485346, 2010;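 active means inhibition of at least 50% at 8 µM in the primary screen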
# Target sequence (O15151 whole entry, looked up): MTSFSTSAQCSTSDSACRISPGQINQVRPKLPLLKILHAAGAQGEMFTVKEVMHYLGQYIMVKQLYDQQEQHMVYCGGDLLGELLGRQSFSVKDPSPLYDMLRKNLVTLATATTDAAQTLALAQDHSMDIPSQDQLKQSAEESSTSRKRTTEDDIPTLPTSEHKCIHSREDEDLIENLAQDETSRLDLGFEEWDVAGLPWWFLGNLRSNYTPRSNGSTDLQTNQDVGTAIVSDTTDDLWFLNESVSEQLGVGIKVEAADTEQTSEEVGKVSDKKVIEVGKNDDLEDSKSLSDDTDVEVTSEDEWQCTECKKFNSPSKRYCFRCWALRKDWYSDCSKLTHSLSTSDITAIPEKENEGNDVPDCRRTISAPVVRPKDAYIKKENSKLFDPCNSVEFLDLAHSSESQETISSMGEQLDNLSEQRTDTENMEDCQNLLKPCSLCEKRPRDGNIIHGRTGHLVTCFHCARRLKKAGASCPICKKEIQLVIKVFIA
# Target sequence (Q00987 whole entry, looked up): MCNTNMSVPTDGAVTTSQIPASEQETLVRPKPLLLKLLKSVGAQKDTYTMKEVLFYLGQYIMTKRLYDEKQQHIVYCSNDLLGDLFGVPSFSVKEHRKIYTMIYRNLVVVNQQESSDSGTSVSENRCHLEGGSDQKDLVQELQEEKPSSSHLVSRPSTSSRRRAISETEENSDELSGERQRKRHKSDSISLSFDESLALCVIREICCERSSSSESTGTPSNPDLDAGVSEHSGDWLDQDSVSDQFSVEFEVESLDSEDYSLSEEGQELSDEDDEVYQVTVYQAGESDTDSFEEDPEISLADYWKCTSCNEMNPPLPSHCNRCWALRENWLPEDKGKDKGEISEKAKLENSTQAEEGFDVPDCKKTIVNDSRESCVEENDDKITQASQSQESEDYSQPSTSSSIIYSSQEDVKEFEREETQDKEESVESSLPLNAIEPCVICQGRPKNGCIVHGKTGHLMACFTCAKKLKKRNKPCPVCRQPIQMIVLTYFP
# LGR2 antag – inhibitors of bursicon-induced LGR2 CRE-luciferase signal, primary screen, cell-based, HEK293, CRE-luciferase reporter, bursicon stimulation | Drosophila bursicon receptor LGR2 (rickets) | bursicon-stimulated, 4 h | inhibition, % at 9.99 µM | hit rate 0.35% among 380,000;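 active means drop in luminescence signal, shown as inhibition above about 50% in the replicate tests, limit read from the data, passing the limit was not always enough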;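 further: agonist challenge used bursicon conditioned medium at about half maximal strength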
# KKLEB tox – cytotoxicity in KKLEB CF airway cells, primary screen, cytotoxicity control for CF NF-kB inhibitor project, cell-based, uHTS, fluorescence assay plates | AID 602141, 2011 | activity change (cytotoxicity), % at 5 µM | hit rate 0.36% among 360,000 | KKLEB CF airway cells viability, ATPlite luminescence, overnight; hits give low values; cells stimulated with P. aeruginosa culture filtrate;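 active means corrected activity change at or below -50% at 5 µM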
# CF NFkB inh – inhibitors of PAF-induced NF-kB signaling, primary screen, cell-based, GFP fluorescence, uHTS; inhibition, % at 5 µM; KKLEB NF-kB-GFP reporter, GFP fluorescence overnight; hit rate 0.86% among 360,000; AID 588850, 2011;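 active means at least 50% inhibition at 5 µM, scaled per plate between neutral and stimulator controls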;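 further: PAF is a Pseudomonas aeruginosa culture filtrate used as stimulus; plate controls were PAF-stimulated DMSO wells for no effect and unstimulated DMSO wells for full effect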
# HSP90 inh – HSP90 inhibitors, primary screen, cell lysate, luminescence; Heat shock protein HSP 90 (rabbit reticulocyte lysate; luciferase refolding); Rabbit reticulocyte lysate, luciferase refolding luminescence, 3 h; inhibition, % at 5.6 µM; hit rate 0.91% among 290,000;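 active means inhibition above the screen-wide mean plus 3 SD, computed separately per campaign, cut at about 16% in these data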;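 further: 0% = DMSO wells and 100% = 60 µM geldanamycin wells; inhibitors lower the luminescence because luciferase stays unfolded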
# Peg3 prom inh – Peg3 promoter-driven luciferase inhibitors, primary screen, cell-based, HeLa, luciferase luminescence | AID 588405, 2011 | inhibition, % at 20 µM | hit rate 1.7% among 360,000 | HeLa PEG-Prom luciferase reporter, overnight;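 active means inhibition of at least 50% at 20 µM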
# HSP90 confirm – HSP90 inhibitors, confirmation, cell lysate, luminescence; hit rate 64% among 2,300; shares compounds with HSP90 inh; inhibition, % at 5.9 µM; rabbit reticulocyte lysate, luciferase refolding luminescence, 3 h; in the data active means inhibition above about 18%;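 further: 0% = vehicle wells and 100% = reference inhibitor wells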
# FLuc counter – firefly luciferase inhibitors, HSP90 counter-screen, confirmation, artefact control for HSP90 inhibitor project, biochemical, luminescence, triplicate; AID 1847, 2009; purified native firefly luciferase; hit rate 48% among 2,300; inhibition, % at 5.9 µM; shares compounds with HSP90 inh;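 active means inhibition above the mean inhibition of all tested sample wells plus 3 SD, cut at about 10% in these data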;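 further: 0% = DMSO with luciferase and 100% = wells lacking luciferase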
# An asterisk follows results filed as active; nt = not tested or not shown. The list is not random: actives were taken first. Their share in the collection is about 3.6%.
SMILES,Mdm2 MdmX PPI,LGR2 antag,KKLEB tox,CF NFkB inh,HSP90 inh,Peg3 prom inh,HSP90 confirm,FLuc counter
Nc1ccc(Br)c2cccnc12,11.7,-2.8,-4.6,-13.6,17.3*,3.9,0.7,-9.7
CC(C)C(=O)Nc1ccc(-c2nc3cccnc3o2)cc1,-79.3,nt,10.1,-22.7,26.3*,-108.6,30.0*,6.8
O=C(Nc1ccc(F)cc1)N[C@H]1CC[C@H](CCn2cc(C3(O)CCCC3)nn2)O[C@H]1CO,nt,12.2,nt,nt,nt,nt,nt,nt
Cc1ccc(C(=O)CCS(=O)(=O)c2ccc(F)cc2)cc1,16.5,4.4,-11.3,32.3,37.8*,60.1*,57.7*,79.4*
O=C(CCN1CCCCC1)N[C@H]1CC[C@H](CCNS(=O)(=O)c2ccccc2)O[C@H]1CO,nt,12.7,nt,nt,nt,nt,nt,nt
COc1ccc(OC)c(Nc2nc(NCCC(C)C)nc(N)c2[N+](=O)[O-])c1,41.9,5.3,2.3,-3.7,4.2,28.2,nt,nt
C[C@H](CO)N1C[C@H](C)[C@H](CN(C)C(=O)C2CCC2)Oc2cc(Br)ccc2S1(=O)=O,nt,6.9,nt,nt,nt,nt,nt,nt
CCOc1ccc(NC(=O)c2cnccn2)cc1,-10.0,nt,0.1,-2.9,9.4,-44.1,nt,nt
Cc1cccc(CCN(C(=O)Cc2cccs2)C(C(=O)NC2CCCCC2)c2cccnc2)c1 (configuration not stated),7.0,nt,3.5,0.7,25.2*,37.6,2.0,-4.0
CC(C)(C)N=C1NN=C(c2cc3ccccc3o2)CS1,nt,-17.3,0.3,-4.5,19.8*,-221.7,29.1*,23.3*
COc1cc(/C=N/Nc2ccc(C(=O)O)cc2)ccc1O,-41.4,23.2,3.9,-5.7,38.3*,-49.4,62.6*,53.6*
O=C(Nc1cccc(-c2cccc(Cl)c2)c1)C1CCN(Cc2ccccn2)CC1,37.4,-22.6,-7.5,10.3,0.2,34.9,nt,nt
COc1ccccc1C1CCN(Cc2ccc(Cl)cc2Cl)CC1,12.3,7.6,6.6,-1.3,17.2*,6.4,2.8,-6.3
CCn1c(C)cc(O)c(C(=O)Nc2cccc(Cl)c2)c1=O,34.1,-55.9,1.1,-13.7,-5.2,-132.5,nt,nt
CC(C)n1cc(/C=N/Nc2ccc(C(=O)O)cc2)c2ccccc21,27.3,-0.8,-4.0,17.2,62.6*,-56.1,70.6*,61.7*
C[C@@H]1CN([C@H](C)CO)C(=O)c2cc(NC(=O)Nc3ccccc3)ccc2O[C@H]1CN(C)S(C)(=O)=O,nt,13.0,nt,nt,nt,nt,nt,nt
COc1ccccc1C1CCN(Cc2cccc3ccccc23)CC1,9.7,2.3,-14.8,22.2,2.9,19.4,nt,nt
Cc1cc2nc(-c3ccc[nH]c3=O)[nH]c2cc1C,-4.4,77.5*,-21.7,-15.3,67.6*,40.4,79.6*,65.4*
C[C@@H]1CN([C@@H](C)CO)C(=O)Cc2cc(NC(=O)Nc3cccc4ccccc34)ccc2O[C@H]1CN(C)S(C)(=O)=O,nt,7.7,nt,nt,nt,nt,nt,nt
O=C(NCc1ccco1)c1ccccc1Br,-17.2,nt,12.8,1.3,18.6*,-9.0,-0.3,-6.0
CCCNC(=O)N1C[C@@H](C)[C@H](OC)CN(C)C(=O)c2cc(NS(C)(=O)=O)ccc2OC[C@@H]1C,nt,23.1,nt,nt,nt,nt,nt,nt
COc1ccc(/C=N/NC(=O)c2nn(-c3ccccc3)c(=O)c3c(N)scc23)cc1,-8.4,nt,-15.4,12.8,20.4*,17.0,8.2,-10.9
CCCC(=O)Nc1ccc2c(c1)OC[C@@H](C)N(Cc1ccc(F)cc1)C[C@@H](C)[C@H](OC)CN(C)C2=O,nt,-18.4,nt,nt,nt,nt,nt,nt
CCn1ncc([N+](=O)[O-])c1C(=O)n1nc(C)cc1C,3.0,-30.4,-13.8,-14.1,-1.8,-79.7,nt,nt
C[C@H](CO)N1C[C@H](C)[C@H](CN(C)C(=O)[C@@H](Cc2ccccc2)N(C)C)OCc2ccccc2-c2ccccc2C1=O,nt,-2.6,nt,nt,nt,nt,nt,nt
SMILES,Mdm2 MdmX PPI,LGR2 antag,KKLEB tox,CF NFkB inh,HSP90 inh,Peg3 prom inh,HSP90 confirm,FLuc counter
COc1ccc(NC(=S)Nc2ccc3nsnc3c2)cc1,13.8,-47.1,8.2,-1.6,43.2*,-162.0,3.6,-21.3
COc1cc(/C=N/NS(=O)(=O)c2ccc(C)cc2)ccc1OCc1ccc(C(=O)O)cc1,49.8,42.5,-15.5,10.8,65.5*,-20.1,-2.6,-11.0
COc1cccc(/C=N/Nc2nnc(C)n2N)c1O,-1.4,10.0,2.2,10.8,2.7,-4.2,nt,nt
CC(C)N(C(=O)Nc1ccc2nsnc2c1)C(C)C,2.7,82.2*,nt,nt,28.8*,nt,7.8,-1.5
CN1C(=O)c2cc(NC(=O)C3CCOCC3)ccc2OC[C@H]2O[C@@H](CC(=O)NC3CCCC3)CC[C@@H]21,nt,1.1,nt,nt,nt,nt,nt,nt
COc1ccc(C)cc1S(=O)(=O)N1CCCC(C(=O)N2CCN(c3ccccc3)CC2)C1 (configuration not stated),13.1,10.6,-8.0,-18.4,22.5*,3.7,3.2,-2.2
CNC[C@H]1Oc2cc(-c3ccccc3F)ccc2S(=O)(=O)N([C@H](C)CO)C[C@@H]1C,nt,-4.5,nt,nt,nt,nt,nt,nt
Cc1cc(C)n(C(=O)c2c([N+](=O)[O-])cnn2C)n1,16.5,nt,9.7,11.0,72.0*,10.7,-4.3,-9.6
CC(=O)c1cccc(NC(=O)c2ccc3c(c2)CCN3S(=O)(=O)c2ccccc2)c1,25.5,3.5,-22.0,-19.0,19.5*,8.0,1.8,-5.6
CC(=O)c1ccc(NC(=O)Cn2cnc(S(=O)(=O)N3CCCC3)c2)cc1,-5.9,nt,0.6,-6.1,26.4*,6.1,-0.1,-3.9
C[C@H](CO)N1C[C@H](C)[C@@H](CN(C)S(=O)(=O)c2cn(C)cn2)Oc2ccc(NS(=O)(=O)c3ccc(F)cc3)cc2C1=O,nt,-12.5,nt,nt,nt,nt,nt,nt
CCOC(=O)c1c(C)[nH]c(C(=O)OCC(O)=C(C#N)c2nc3ccccc3[nH]2)c1C,nt,6.0,-11.9,4.2,nt,17.9,nt,nt
CCOC(=O)C(=O)Nc1ccc([N+](=O)[O-])cc1OC,-15.8,-6.0,-3.1,1.1,21.7*,11.0,-7.5,-15.8
C/C=C/c1cnc2c(c1)C(=O)N([C@@H](C)CO)C[C@H](C)[C@@H](CN(C)C(=O)Nc1ccc(F)cc1)O2,nt,-0.4,nt,nt,nt,nt,nt,nt
CC(=O)c1cccc(Nc2nc(-c3sc(N)nc3C)cs2)c1,0.9,0.7,-2.6,14.7,52.3*,-75.0,1.0,-10.4
COc1ccc(CNC(=O)C[C@@H]2C[C@@H]3c4cc(NC(=O)CN(C)C)ccc4O[C@@H]3[C@@H](CO)O2)cc1,nt,-3.7,nt,nt,nt,nt,nt,nt
CC1(C(=O)N2CCN(Cc3ccccc3Cl)CC2)CC1(Cl)Cl (configuration not stated),3.5,-32.9,1.9,11.5,19.1*,-84.9,-6.4,-16.0
